# In the library only some 3% were active in any assay of this set; here they are far more common.
# GDH-TPI inh – GDH-TPI coupling enzyme inhibitors, primary screen, artefact control for M. tuberculosis FBA inhibitor project, biochemical, absorbance, full deck; GDH-TPI coupled enzyme counterscreen, NADH absorbance; inhibition, % at 4.8 µM; 360,000 tested, 1.2% active; in the data active = inhibition above about 30%
# BioA inh – M. tuberculosis BioA enzyme inhibitors, primary screen, biochemical, plate reader, single point, HTS. 7,8-diaminopelargonic acid synthase BioA (Mycobacterium tuberculosis). purified M. tuberculosis BioA enzyme. inhibition, % at 9.99 µM. 360,000 tested, 0.096% active. AID 602481, 2012; in the data active = inhibition above about 40%
# Vc quorum ag – inducers of Vibrio cholerae quorum light production without autoinducers, primary screen, BH1578 luxS cqsA deficient, single point; 350,000 tested, 0.16% active; activation, % at 18.7 µM; V. cholerae BH1578 lux reporter, luminescence, 6 h; in the data active = activation mostly above about 9.7%, no sharp cut-off
# Mtb FBA inh – Mtb FBA enzyme inhibitors, primary screen, biochemical, fluorescence, strain H37Rv; inhibition, % at 1 µM; purified M. tuberculosis FBA, fluorescence read-out; Fructose-bisphosphate aldolase (Mycobacterium tuberculosis (strain ATCC 25618 / H37Rv)), …; 360,000 tested, 2.3% active; in the data active = inhibition above about 27%
# Target sequence (P9WQA3 whole entry, looked up): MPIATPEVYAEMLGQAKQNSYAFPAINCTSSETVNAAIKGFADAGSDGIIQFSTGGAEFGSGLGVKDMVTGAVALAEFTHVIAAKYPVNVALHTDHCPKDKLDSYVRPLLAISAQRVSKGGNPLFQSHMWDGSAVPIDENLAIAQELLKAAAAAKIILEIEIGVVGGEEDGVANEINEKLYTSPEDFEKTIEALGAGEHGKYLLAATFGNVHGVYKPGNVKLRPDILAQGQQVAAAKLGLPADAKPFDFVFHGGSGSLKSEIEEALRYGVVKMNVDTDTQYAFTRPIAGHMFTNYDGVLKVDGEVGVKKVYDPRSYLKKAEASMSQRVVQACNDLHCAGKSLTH
# Numbers stand for hits; i = inactive; nt = no result given; + = active, no number.
SMILES,GDH-TPI inh,BioA inh,Vc quorum ag,Mtb FBA inh
COc1ccc(/C=N/Nc2cn[nH]c(=O)c2Cl)cc1,35.8,nt,i,i
C[C@@H]1CN([C@H](C)CO)C(=O)c2cccc(NC(=O)Nc3ccc(C(F)(F)F)cc3)c2O[C@H]1CN(C)C(=O)Nc1ccccc1,nt,i,nt,nt
CCC(=O)Nc1nc(C)c(-c2csc(Nc3ccccn3)n2)s1,40,nt,i,i
Cn1cc(C(=O)N/N=C/c2cccs2)c2ccccc21,43,i,i,i
CCNC(=O)C[C@H]1CC[C@H]2[C@H](COc3ccc(NC(=O)c4ccc(F)c(F)c4)cc3C(=O)N2C)O1,nt,i,nt,nt
O=C(c1ccccc1)N1CC[C@H]2[C@H](CO)Nc3ccc(C#Cc4cccnc4)cc3[C@H]21,nt,i,nt,nt
CCOC(=O)c1cc2c(=O)n3ccccc3nc2n(C(C)C)c1=NC(=O)c1ccco1,i,nt,i,+
C[C@@H]1CCCCO[C@H](CN(C)CC2CCCCC2)[C@H](C)CN([C@H](C)CO)C(=O)c2cc(NS(=O)(=O)c3ccc(Cl)cc3)ccc2O1,nt,i,nt,nt
O=C(N/N=C/c1ccc2c(c1)OCO2)c1cccs1,35,i,i,i
CCCC(=O)Nc1ccc2nn(-c3ccc(OC)cc3)nc2c1,i,i,i,+
O=C(N[C@@H]1CC[C@@H](CCNS(=O)(=O)c2ccc(F)cc2)O[C@@H]1CO)C1CCCC1,nt,i,nt,nt
CCN(CC)c1ccc(/C=N/NC(=O)CNC(=O)/C=C/c2ccco2)cc1,44,i,i,i
Cc1cc(N2CCN(C)CC2)nc2ccc(NC(=O)CCC(=O)NCCCOC(C)C)cc12,i,nt,i,i
Cc1cc(=O)oc2cc(O)ccc12,i,i,i,+
COc1ccc(C2CC(c3ccccc3Cl)=NN2c2ccc(S(N)(=O)=O)cc2)cc1 (configuration not stated),i,i,i,173.8
CCN1CCN(Cc2c(O)ccc3c(C)cc(=O)oc23)CC1,i,i,i,+
COc1ccc(CNC(=O)C2CCCN(S(=O)(=O)c3c(C)noc3/C=C/N(C)C)C2)cc1 (configuration not stated),i,i,i,i
CC1CC(C)CN(C(=O)COC(=O)c2ccc[nH]c2=O)C1 (configuration not stated),i,i,25.0,i
CCCCn1c(=O)[nH]c(=O)c2c1nc(-c1ccc(C#N)cc1)n2C1CCCC1,i,i,i,166.2
CC(C)CC1NC(C(=O)O)Cc2c1[nH]c1ccccc21 (configuration not stated),i,i,i,i
COc1cc(C(=O)N/N=C/c2sccc2C)cc(OC)c1OC,i,nt,i,i
C[C@H](CO)N1C[C@H](C)[C@H](CN(C)C)Oc2c(NC(=O)Nc3ccc(C(F)(F)F)cc3)cccc2C1=O,nt,i,nt,nt
COc1ccccc1C#Cc1ccc([C@@H]2[C@@H](C#N)N(C(=O)C3CC3)[C@H]2CO)cc1,nt,i,nt,nt
CC(=O)Oc1cc2oc(=O)cc(C)c2cc1OC(C)=O,i,i,i,173.4
COc1ccc(/C=N/NC(=O)c2nnn(-c3nonc3N)c2-c2cccs2)c(OC)c1,46,i,i,i
SMILES,GDH-TPI inh,BioA inh,Vc quorum ag,Mtb FBA inh
C[C@@H]1CN([C@H](C)CO)S(=O)(=O)c2ccc(C#CC3CC3)cc2O[C@@H]1CN(C)Cc1cccc(F)c1,nt,i,nt,nt
O=C(c1ccccc1F)N1CC[C@H]2[C@H](CO)Nc3ccc(-c4ccccc4)cc3[C@H]21,nt,i,nt,nt
C[C@@H]1CCCCO[C@@H](CN(C)Cc2ccncc2)[C@H](C)CN([C@@H](C)CO)C(=O)c2cc(NC(=O)C3CCCCC3)ccc2O1,nt,i,nt,nt
CN(C)C(=O)C[C@@H]1C[C@@H]2c3cc(NS(C)(=O)=O)ccc3O[C@@H]2[C@H](CO)O1,nt,i,nt,nt
CCOC(=O)c1c(NC(=O)CSc2nc3ccccc3s2)sc(C(C)=O)c1C,33.3,nt,i,i
COc1ccc(S(=O)(=O)Nc2ccc3c(c2)C(=O)N([C@@H](C)CO)C[C@H](C)[C@@H](CN(C)C(=O)Cc2ccccc2)OCCCC[C@H](C)O3)cc1,nt,i,nt,nt
O=C(Nc1cccc2ccccc12)c1cccc(F)c1,i,i,i,i
C[C@@H]1CN([C@@H](C)CO)C(=O)Cc2cc(NS(=O)(=O)c3cccs3)ccc2O[C@H]1CN(C)C(=O)Nc1cccc2ccccc12,nt,i,nt,nt
CCN(c1ccccc1)S(=O)(=O)c1cc(C(=O)Oc2ccc3c(C)cc(=O)oc3c2)ccc1C,i,i,i,+
N#Cc1cc2ccncc2c2ccccc12,i,i,i,i
Nc1nc(NCCc2ccccc2)nc(NCc2ccccc2)c1[N+](=O)[O-],i,nt,i,i
C[C@@H]1CN([C@H](C)CO)C(=O)c2cc(-c3ccc(C#N)cc3)cnc2O[C@H]1CN(C)C(=O)Nc1ccc(C(F)(F)F)cc1,nt,i,nt,nt
O=C(C[C@H]1CC[C@@H](NC(=O)CN2CCOCC2)[C@@H](CO)O1)NCc1cccc(F)c1,nt,i,nt,nt
COc1ccc(-c2cc3ccc(O)cc3oc2=O)cc1OC,i,i,i,119
CCCC#Cc1cnc2c(c1)C(=O)N([C@H](C)CO)C[C@H](C)[C@@H](CN(C)C(=O)c1cccc(F)c1)O2,nt,i,nt,nt
Cc1noc(C)c1NC(=O)N(C)C[C@@H]1OCCCC[C@@H](C)Oc2ccc(NC(=O)CCC(F)(F)F)cc2C(=O)N([C@H](C)CO)C[C@H]1C,nt,i,nt,nt
COc1ccc2c(-c3ccccc3)cc(=O)[nH]c2c1,i,i,i,i
C[C@H](CO)N1C[C@H](C)[C@H](CN(C)Cc2ccc(-c3ccccc3)cc2)Oc2c(NS(=O)(=O)c3cccs3)cccc2C1=O,nt,i,nt,nt
CN1[C@@H]2Cn3c(ccc(-c4ccccc4)c3=O)[C@H]1[C@@H](C(=O)NCCc1ccccc1)[C@@H]2CO,nt,i,nt,nt
O=C(Nc1ccccc1OC(F)F)c1ccc(Br)o1,i,i,32,i
O=C(N[C@@H]1CC[C@H](CCNS(=O)(=O)c2ccc(Cl)cc2)O[C@@H]1CO)c1cccc(F)c1,nt,i,nt,nt
Cc1cc(OCC(=O)NC2CCN(Cc3ccccc3)CC2)c2c(C)c(C)c(=O)oc2c1,i,i,i,i
CCOP(=O)(OCC)c1nc(-c2ccc(OC)cc2)oc1N1CCOCC1,i,i,i,173.5
Cc1cccc(N(CC(=O)N/N=C/c2cc([N+](=O)[O-])ccc2Cl)S(C)(=O)=O)c1C,i,i,i,34
CC1(C)CC(=O)C(C=Nc2ccc(N)cc2)=C(O)C1,i,nt,i,i
SMILES,GDH-TPI inh,BioA inh,Vc quorum ag,Mtb FBA inh
Cc1noc(C)c1S(=O)(=O)N(C)C[C@@H]1Oc2c(NS(=O)(=O)c3cn(C)cn3)cccc2C(=O)N([C@@H](C)CO)C[C@@H]1C,nt,i,nt,nt
COc1ccccc1/C=C1\SC(=O)N(CC(=O)N(C)C2CCS(=O)(=O)C2)C1=O (configuration not stated),31.0,i,i,i
CO[C@@H]1CN(C)C(=O)c2cc(NC(=O)c3ccccc3)ccc2OC[C@@H](C)N(CC2CC2)C[C@H]1C,nt,i,nt,nt
Cc1cc(NCCCCO)n2c(nc3ccccc32)c1C#N,i,i,i,+
COc1cccc(-c2c(C(=O)N/N=C/c3ccco3)nnn2-c2nonc2N)c1,33.0,i,i,i
O=C1c2ccccc2-c2cccc3cccc1c23,i,i,i,i
C[C@H]1CN([C@@H](C)CO)C(=O)Cc2cc(NC(=O)Cn3cnnn3)ccc2O[C@H]1CN(C)Cc1ccc2c(c1)OCO2,nt,i,nt,nt
Cc1ccsc1/C=N/NC(=O)c1nnn(-c2nonc2N)c1-c1ccccc1,38.2,i,i,i

# Screening results deposited in PubChem BioAssay by several laboratories.
